High-throughput results: PubChem BioAssay, National Center for Advancing Translational Sciences (NCATS)
TDP1 cell CPT = growth inhibition of DT40 Tdp1-/-;hTDP1 cells with camptothecin (screen for TDP1 inhibitors); Potency, µM (series often up to 46.2 µM), inactives show at the highest dose activity change, negative = growth inhibition, usual class: inhibitors; chicken DT40 Tdp1-/-;hTDP1 cells + 20 nM CPT, ATP luminescence, 48 h; actives 12% (n = 420,000); further: potency means the concentration at half of the fitted maximal effect; on the % scale 0 is the no-effect control and ±100 the full control effect; nearly all actives have a fitted effect of over 55% in size
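Cell growth measured by CellTiter-Glo luminescence after a minimum 48 h, 37 C compound exposure with 20 nM CPT in Tdp1-knockout DT40 cells stably expressing hTDP1, seeded 400/well; qHTS titration format.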
TDP1 inh = TDP1 (human) enzyme inhibition; Potency, µM (series often up to 130 µM), without a hit: top-dose activity change, negative = inhibition, hits mostly inhibitors; recombinant TDP1, AlphaScreen DNA substrate cleavage; actives 0.28% (n = 350,000); Q9NUW8; further: potency means the concentration at half of the fitted maximal effect; on the % scale 0 is the no-effect control and ±100 the full control effect; nearly all actives have a fitted effect of over 40% in size
Target sequence (Q9NUW8 whole entry, looked up): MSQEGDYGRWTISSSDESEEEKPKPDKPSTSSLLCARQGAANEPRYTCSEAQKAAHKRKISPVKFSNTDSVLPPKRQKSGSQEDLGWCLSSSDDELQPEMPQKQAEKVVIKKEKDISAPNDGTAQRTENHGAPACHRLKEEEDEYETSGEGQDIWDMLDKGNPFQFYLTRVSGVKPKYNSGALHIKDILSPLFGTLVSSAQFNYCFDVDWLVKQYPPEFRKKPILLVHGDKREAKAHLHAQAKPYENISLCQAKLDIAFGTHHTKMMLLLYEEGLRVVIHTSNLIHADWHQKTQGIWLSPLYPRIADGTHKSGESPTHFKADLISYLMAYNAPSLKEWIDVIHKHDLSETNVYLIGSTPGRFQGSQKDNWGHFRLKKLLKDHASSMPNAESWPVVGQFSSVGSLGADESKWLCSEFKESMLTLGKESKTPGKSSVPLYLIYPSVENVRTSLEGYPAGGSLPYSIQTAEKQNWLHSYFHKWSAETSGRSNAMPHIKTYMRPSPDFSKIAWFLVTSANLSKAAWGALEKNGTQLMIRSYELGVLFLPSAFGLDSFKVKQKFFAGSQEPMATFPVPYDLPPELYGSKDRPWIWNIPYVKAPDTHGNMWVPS
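Recombinant human Tdp1 (E. coli-expressed, 1 nM final) preincubated with compounds 15 min at room temperature, then 5'-biotin/3'-phosphotyrosine-FITC DNA substrate (15 nM final) added for 5 min. AlphaScreen beads (10 ug/ml final) added 10 min; cleavage lowers signal.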
TGFb inhibitor = TGF-b pathway inhibition | actives 1.2% (n = 410,000) | Potency, µM (top dose mostly 46.1 µM), for inactives: at the top dose activity, negative = inhibition, most hits filed as inhibitors | HepG2 CAGA-GFP TGF-b/SMAD3 reporter, GFP fluorescence, 18 h; TGF-beta stimulated, 500 pg/mL final | AID 588855; further: potency means the concentration at half of the fitted maximal effect; on the % scale 0 is the no-effect control and ±100 the full control effect; nearly all actives have a fitted effect of over 65% in size
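GFP signal (ex488/em500-530) from TGF-beta-stimulated HEPG2 CAGA-GFP cells, 500 pg/mL final, 18 h at 37 degrees C in DMEM plus 1% FBS, normalized to unstimulated and DMSO-stimulated controls.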
IL-1B inflam inh = inhibitors of inflammasome signaling (IL-1 beta secretion) | THP-1 LPS/ATP IL-1B secretion, AlphaLISA, 16 h; hits give low values | activity change, % at 57.5 µM | actives 4.7% (n = 360,000) | AID 743279; in the data active means activity change below about -50%; inconclusive means mostly about -30% to -49%; further: on the % scale 0 is the no-effect control and ±100 the full control effect
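Secreted IL-1B measured by AlphaLISA bead assay after 16 h compound exposure of THP-1 cells; compounds (final up to 57.5 uM) added 1 h before LPS (250 ng/mL) and ATP (1.25 mM) stimulation; lower signal means less secretion.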
HepG2 tox = HepG2 cytotoxicity, counter-screen for TGF-b inhibitors; HepG2 CAGA-GFP viability, ATP luminescence, 18 h; Potency, µM (titrated, usually from 46.1 µM), without a hit: at the highest dose activity change, negative = cytotoxicity, hits mostly cytotoxic; actives 0.76% (n = 410,000); AID 588856; further: potency means the concentration at half of the fitted maximal effect
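CellTiter-Glo luminescence gave cytotoxicity after 18 hours at 37 degrees C. The cells were HepG2 CAGA-GFP in 1% FBS DMEM, stimulated with 500 pg/mL TGF-beta after compound addition. %Activity was normalised to no-cell wells (complete cell-killing) and DMSO (no toxicity), and curves were fitted and classified.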
TDP1 cell noCPT = qHTS for Inhibitors of human tyrosyl-DNA phosphodiesterase 1 (TDP1): qHTS in cells in absence of CPT; DT40 Tdp1-/- hTDP1 cells, no CPT, ATP luminescence, 48 h; Potency, µM (titrated, usually from 46.2 µM), for the others: at the highest dose activity change, negative = growth inhibition, hits mostly inhibitors; actives 15% (n = 420,000); AID 686978, 2013; further: potency means the concentration at half of the fitted maximal effect; on the % scale 0 is the no-effect control and ±100 the full control effect; nearly all actives have a fitted effect of over 55% in size
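Growth kinetics read by CellTiter-Glo luminescence after ≥48 hr at 37 °C. Cells: DT40 Tdp1-/- stably carrying human TDP1, 400 per well, compound exposure in the absence of CPT (DMSO vehicle).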
* marks the source's active call; other numbers are inactive results; ? = inconclusive; / = not tested or not shown; [ ] = remark or other dose. Only some compounds are listed: those with a hit (about 18% of all), similar ones and a draw of the others. Unless noted, the call rests on the fitted dose curve; in most records, active means well fitted curve in the direction sought with a large enough effect; inconclusive means small, poorly fitted or top-dose-only effect, or another doubt; inactive means no such curve, though single readings can be large; an effect the other way counts as inactive or inconclusive.

SMILES	TDP1 cell CPT	TDP1 inh	TGFb inhibitor	IL-1B inflam inh	HepG2 tox	TDP1 cell noCPT
CCN(Cc1ccc(OC)c(F)c1)C(=O)CCl	4.1µM*	5%	-7%	-96*	-59%	4.1µM*
CC(=O)NC(=S)NNC(=O)CCc1ccccc1	?	-4%	1%	-7	-41%	?
COc1ccc(NC(=O)c2cc(C3CCCCN3S(=O)(=O)c3c(C)noc3C)on2)c(C)c1 (configuration not stated)	?	/	0%	0	-2%	?
COc1ccc2c(c1)c1c(c(=O)n(Cc3ccccc3)c(=O)n1Cc1cccc(Cl)c1)n2C	?	3%	20%	/	1%	?
CCOc1ccc(C(=O)c2ccc(OCC)c(N)c2)cc1N	?	5%	0%	?	-14%	29µM*
CC12CCC(C(=O)N(CSC(=S)N/N=C\c3ccccc3)C1=O)C2(C)C (configuration not stated)	5.8µM*	2%	0%	21	-51%	4.6µM*
O=C(CONS(=O)(=O)c1ccc(Cl)cc1)NCCNc1ncc(C(F)(F)F)cc1Cl	2%	6%	?	-55*	-48%	?
Cc1ccc(NC(=O)c2ncn(CCCNCCCN(C)C)n2)cc1C	?	/	6%	0	-27%	?
CC12CCC(=O)N1C(C(=O)NCCN1C(=O)S/C(=C\c3ccccc3Cl)C1=O)CS2 (configuration not stated)	-25%	2%	-8%	-12	-28%	?
C/C(=C(\CCO)SS/C(CCO)=C(\C)N(C=O)Cc1cnc(C)nc1N)N(C=O)Cc1cnc(C)nc1N	3%	/	/	/	/	-6%
O=C(O)c1ccccc1Nc1ccc([N+](=O)[O-])cc1	-20%	2%	-5%	15	-30%	2.9µM*
CCCN1C(=O)C2(c3ccccc31)c1c(oc3ccccc3c1=O)C(=O)N2CCCOC(C)C (configuration not stated)	?	2%	-14%	/	-8%	?
C=CCN(C(=O)CNC(=O)c1ccco1)C(C(=O)NC1CCCC1)c1ccc(OC)cc1 (configuration not stated)	6%	-13%	21%	30	18%	-23%
COc1ccc(-n2c(CCc3ccccc3)nnc2SCC(=O)c2ccc(Cl)cc2)cc1	?	1%	?	?	5%	?
C[C@]12c3[nH]c4cc(-c5ccco5)ccc4c3CCN1C(=O)[C@@H](CC(=O)NCC13CC4CC(CC(C4)C1)C3)C[C@@H]2C(=O)N1CCCCC1	5.2µM*	4%[56.1 µM]	?	?	-40%	6.5µM*
COc1cc(/C=C/CN2CCC(C(=O)NC(c3ccc(F)cc3)c3ccc4ccccc4n3)CC2)ccc1OC(C)=O (configuration not stated)	?	/	?	-62*	-40%	15µM*
COc1ccc(C(=O)O)cc1COc1ccc(NC(C)=O)cc1	/	-7%	/	/	/	/
CCN(c1ccccc1)S(=O)(=O)c1ccc2c(c1)N(C(C)=O)CCO2	4%	1%	-22%	82	0%	-30%
O=S(=O)(c1cc(Cl)c(Cl)cc1Cl)N1CCN2CCCC2C1 (configuration not stated)	?	5%	?	-1	-2%	-21%
O=C(C1CCC(=O)N1Cc1ccccc1Cl)N1CCN(c2cccc(Cl)c2)CC1 (configuration not stated)	23µM*	2%	0%	-2	7%	23µM*
O=C(NCc1ccccc1)c1ccc(Cl)c(S(=O)(=O)N2CCCC2)c1	-23%	-2%	-20%	?	-9%	18µM*
C=CCn1c(=O)c2ccccc2n2c(SCc3nc4ccccc4s3)nnc12	?	-2%	7%	7	0%	16µM*
COc1ccc(-c2cc(=O)c3c(O)c(OC)c(OC)c(OC)c3o2)cc1OC	?	18%[56.1 µM]	/	/	/	?
COc1ccc(C(=O)c2cnc3ccccc3c2-c2ccccc2)cc1	-21%	6%	0%	28	-14%	?
COc1ccc2[nH]c3c(c2c1)CCN1C(=O)C(CC(=O)NCc2ccc(OC)c(OC)c2)C[C@H](C(=O)N(C(C)C)C(C)C)[C@@]31C (some centres not stated)	?	1%[56.1 µM]	?	-9	-17%	?
SMILES	TDP1 cell CPT	TDP1 inh	TGFb inhibitor	IL-1B inflam inh	HepG2 tox	TDP1 cell noCPT
O=C(NC(=S)Nc1cccc(Cl)c1N1CCCCC1)c1ccco1	?	4%	?	18	-35%	?
O=C(NC1CCN(C(=S)Nc2ccccc2)CC1)C1CCCCC1	0%	4%	-1%	-1	-2%	1%
COc1cccc(-n2c(SC)nnc2C2CCN(Cc3cccc(OC)c3O)CC2)c1	-2%[9.04 µM]	/	/	/	/	?
CCOc1ccc(NS(=O)(=O)c2cc(NC(=O)c3cccc(C)c3)ccc2Cl)cc1	16µM*	0%	?	?	-5%	?
Cc1ccc(SC2=C[C@@]3(O)CC[C@@H](O)[C@@](Sc4ccc(C)cc4)(C2=O)[C@H]3O)cc1	23µM*	/	/	-8	/	?
COc1ccc(Cl)cc1NC(=O)CSc1nc(N2CCCCC2)nc(N2CCCCC2)n1	?	0%	?	14	14%	16µM*
Cc1ccc(-n2c(SCc3ccccc3F)nc3[nH]ncc3c2=O)cc1Cl	21µM*	8%	?	/	-97%	15µM*
N#Cc1ccc(C(=O)NCC(c2ccco2)N2CCCCC2)cc1 (configuration not stated)	4%	-2%	-6%	8	3%	5%
CC(=O)c1cn(CC(=O)Nc2ccccc2Cl)c2ccccc12	16µM*	/	-12%	32	-25%	9.2µM*
COc1ccc(Cl)cc1NC(=O)CSc1nc(N2CCOCC2)nc(N2CCOCC2)n1	?	1%	-26%	5	-19%	?
CC(C)(C)CNC(=O)C1(C)CCN1C(=O)Cc1ccc(-c2ccccc2)cc1 (configuration not stated)	23µM*	/	-9%	3	-36%	18µM*
CCOC(=O)c1ccc(NC(=O)CCCn2c(=O)c3cccn3c3ccccc32)cc1	?	3%	-21%	/	-21%	?
Cc1ccc(-c2nnn(C/C(N)=N/O)n2)cc1	10%	8%	5%	15	9%	-7%
Cc1nn(C(=O)c2ccccc2)c(C)c1S(=O)(=O)N1CCOCC1	?	4%	0%	/	-4%	-20%
CCOC(=O)c1c(-c2ccc(C)o2)csc1NC(=O)CN1CCOCC1	16µM*	9%	-6%	-8	0%	16µM*
